What all share (assay): DAPPL (digital affinity profiling via proximity ligation, sequencing); 10 mM Tris-HCl pH 7.5, 50 mM NaCl, 1 mM DTT, 4% glycerol, room temperature, 30 min; GST-TFs on glutathione beads, 16-mer random dsDNA library, 0.1% formaldehyde crosslink after washing; high values mean tight binding
Assay [1] deals with T1, FLI1 (Homo sapiens, UniProt Q01543 1-452).
T1 sequence: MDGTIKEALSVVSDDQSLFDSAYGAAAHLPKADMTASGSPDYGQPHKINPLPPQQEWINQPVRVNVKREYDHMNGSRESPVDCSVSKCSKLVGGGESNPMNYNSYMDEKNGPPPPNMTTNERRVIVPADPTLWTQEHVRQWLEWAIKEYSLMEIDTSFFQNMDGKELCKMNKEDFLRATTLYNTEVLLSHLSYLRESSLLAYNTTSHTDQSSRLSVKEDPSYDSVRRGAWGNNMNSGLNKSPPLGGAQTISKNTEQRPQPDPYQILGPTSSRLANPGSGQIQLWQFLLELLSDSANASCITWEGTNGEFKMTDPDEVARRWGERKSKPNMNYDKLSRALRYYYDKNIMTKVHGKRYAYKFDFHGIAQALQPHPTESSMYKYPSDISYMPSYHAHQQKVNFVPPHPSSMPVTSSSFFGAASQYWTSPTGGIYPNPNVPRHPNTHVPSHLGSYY
Conditions: protein: recombinant; tags: N-terminal GST; dsDNA, one strand shown. The essentials: (§1)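 Beads coated with glutathione captured GST-fused human transcription factors that had been expressed in yeast, and the factors were then given DNA barcodes and pooled with a tag-only sample. The pools were incubated with 200 nmole of a random double-stranded 16-mer DNA library in Tris/NaCl/DTT/glycerol buffer for 30 min at room temperature, washed, crosslinked with 0.1% formaldehyde and proximity-ligated with BsaI/T4 ligase at 37 °C for 1 h. PCR amplification and Illumina NextSeq500 sequencing came last. Binding signal is each hexamer's read frequency for a factor divided by its frequency for the tag-only sample.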

Assay [2] deals with ELF1 (Homo sapiens, UniProt P32519 1-619). Conditions: protein: recombinant; tags: N-terminal GST; dsDNA, one strand shown. In short, it runs like this:
as §1

Assay [3] addresses T2, EHF (Homo sapiens, UniProt Q9NZC4 1-300).
T2 sequence: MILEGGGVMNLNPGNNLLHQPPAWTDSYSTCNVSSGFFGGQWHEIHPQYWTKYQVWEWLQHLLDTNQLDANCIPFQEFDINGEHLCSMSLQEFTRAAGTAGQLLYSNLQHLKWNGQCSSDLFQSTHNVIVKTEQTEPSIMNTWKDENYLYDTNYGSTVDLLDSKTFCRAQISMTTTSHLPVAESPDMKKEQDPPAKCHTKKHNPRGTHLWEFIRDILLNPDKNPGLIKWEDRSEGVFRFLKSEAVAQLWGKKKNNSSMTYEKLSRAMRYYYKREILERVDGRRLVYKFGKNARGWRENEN
Conditions: protein: recombinant; tags: N-terminal GST; dsDNA, one strand shown. In short, it runs like this: as §1

Assay [4] concerns the target SPIB (Homo sapiens, UniProt Q01892 1-262). Conditions: protein: recombinant; tags: N-terminal GST; dsDNA, one strand shown. The essentials:
as §1

The target of assay [5] is T3, ELK3 (Homo sapiens, UniProt P41970 1-407).
T3 sequence: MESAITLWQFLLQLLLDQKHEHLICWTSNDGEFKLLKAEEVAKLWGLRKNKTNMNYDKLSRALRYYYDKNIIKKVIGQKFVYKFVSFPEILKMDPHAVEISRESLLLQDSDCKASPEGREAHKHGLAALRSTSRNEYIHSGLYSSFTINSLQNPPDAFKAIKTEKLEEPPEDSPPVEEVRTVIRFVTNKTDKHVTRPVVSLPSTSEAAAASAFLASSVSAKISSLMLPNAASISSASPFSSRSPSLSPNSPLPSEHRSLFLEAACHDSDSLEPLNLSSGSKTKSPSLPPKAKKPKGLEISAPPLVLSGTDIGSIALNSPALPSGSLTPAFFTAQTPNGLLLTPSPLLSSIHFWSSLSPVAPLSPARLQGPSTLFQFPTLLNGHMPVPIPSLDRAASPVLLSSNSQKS
Conditions: protein: recombinant; tags: N-terminal GST; dsDNA, one strand shown. The essentials:
as §1

Assay [6] addresses ETV5 (Homo sapiens, UniProt P41161 1-510). Conditions: protein: recombinant; tags: N-terminal GST; dsDNA, one strand shown. The essentials:
as §1

The target of assay [7] is HSF1 (Homo sapiens, UniProt Q00613 1-529). Conditions: protein: recombinant; tags: N-terminal GST; chain copies: 3; dsDNA, one strand shown. The essentials:
as §1

Assay [8] addresses T4, SPIC (Homo sapiens, UniProt Q8N5J4 1-248).
T4 sequence: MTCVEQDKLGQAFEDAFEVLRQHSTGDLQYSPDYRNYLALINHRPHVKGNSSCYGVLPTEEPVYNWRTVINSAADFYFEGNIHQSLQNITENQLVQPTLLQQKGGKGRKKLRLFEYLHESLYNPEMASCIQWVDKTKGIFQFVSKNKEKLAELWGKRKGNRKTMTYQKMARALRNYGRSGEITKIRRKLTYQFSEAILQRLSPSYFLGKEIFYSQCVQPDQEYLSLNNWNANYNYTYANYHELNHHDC
Conditions: protein: recombinant; tags: N-terminal GST; dsDNA, one strand shown. In short, it runs like this: as §1

Assay [9] deals with T5, ELK4 (Homo sapiens, UniProt P28324-2 1-405).
T5 sequence: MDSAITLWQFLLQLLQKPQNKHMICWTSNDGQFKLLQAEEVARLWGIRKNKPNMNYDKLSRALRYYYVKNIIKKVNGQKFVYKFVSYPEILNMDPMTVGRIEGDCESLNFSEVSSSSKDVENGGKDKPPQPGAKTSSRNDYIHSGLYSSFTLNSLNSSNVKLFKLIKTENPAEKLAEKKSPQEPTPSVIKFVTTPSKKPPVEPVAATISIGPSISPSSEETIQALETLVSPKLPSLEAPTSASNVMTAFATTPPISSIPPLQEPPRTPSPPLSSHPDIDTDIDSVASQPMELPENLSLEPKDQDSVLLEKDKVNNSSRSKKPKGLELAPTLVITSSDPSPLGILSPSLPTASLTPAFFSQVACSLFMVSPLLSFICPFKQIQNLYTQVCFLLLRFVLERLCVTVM
Conditions: protein: recombinant; tags: N-terminal GST; dsDNA, one strand shown. In short, it runs like this: as §1

Assay [10] has as its target CRX (Homo sapiens, UniProt O43186 1-299). Conditions: protein: recombinant; tags: N-terminal GST; dsDNA, one strand shown. The essentials: as §1
For assay [11], the target named is ETV1 (Homo sapiens, UniProt P50549 1-477). Conditions: protein: recombinant; tags: N-terminal GST; dsDNA, one strand shown. In short, it runs like this:
as §1

Sequence of HSF1 (Q00613 whole entry): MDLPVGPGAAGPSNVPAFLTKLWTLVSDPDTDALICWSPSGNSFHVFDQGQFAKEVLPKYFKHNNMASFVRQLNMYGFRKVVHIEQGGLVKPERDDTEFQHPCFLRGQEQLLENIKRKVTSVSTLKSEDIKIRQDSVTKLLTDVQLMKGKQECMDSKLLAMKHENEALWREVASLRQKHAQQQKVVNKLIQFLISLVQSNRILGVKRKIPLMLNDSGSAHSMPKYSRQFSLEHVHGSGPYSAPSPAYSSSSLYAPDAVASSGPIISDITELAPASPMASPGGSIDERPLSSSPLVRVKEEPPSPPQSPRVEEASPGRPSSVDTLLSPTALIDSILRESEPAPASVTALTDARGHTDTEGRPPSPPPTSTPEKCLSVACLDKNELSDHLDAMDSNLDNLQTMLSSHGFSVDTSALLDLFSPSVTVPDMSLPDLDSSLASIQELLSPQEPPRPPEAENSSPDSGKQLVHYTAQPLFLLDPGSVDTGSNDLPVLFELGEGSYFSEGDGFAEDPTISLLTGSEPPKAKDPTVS
Sequence of ETV5 (P41161 whole entry): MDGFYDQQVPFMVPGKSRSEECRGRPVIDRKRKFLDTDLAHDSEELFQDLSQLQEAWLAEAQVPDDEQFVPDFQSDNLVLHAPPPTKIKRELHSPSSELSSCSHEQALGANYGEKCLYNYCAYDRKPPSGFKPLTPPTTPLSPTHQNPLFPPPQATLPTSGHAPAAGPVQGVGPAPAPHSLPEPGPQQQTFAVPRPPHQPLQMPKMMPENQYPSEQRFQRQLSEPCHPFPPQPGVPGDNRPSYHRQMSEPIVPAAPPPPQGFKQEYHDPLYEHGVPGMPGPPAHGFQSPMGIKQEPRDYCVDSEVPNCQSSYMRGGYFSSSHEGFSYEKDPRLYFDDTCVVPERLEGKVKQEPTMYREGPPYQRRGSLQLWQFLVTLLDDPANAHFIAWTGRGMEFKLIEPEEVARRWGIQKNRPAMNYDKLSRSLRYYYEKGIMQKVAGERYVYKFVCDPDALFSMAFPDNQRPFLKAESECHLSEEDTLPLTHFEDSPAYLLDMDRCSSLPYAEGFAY
Sequence of ETV1 (P50549 whole entry): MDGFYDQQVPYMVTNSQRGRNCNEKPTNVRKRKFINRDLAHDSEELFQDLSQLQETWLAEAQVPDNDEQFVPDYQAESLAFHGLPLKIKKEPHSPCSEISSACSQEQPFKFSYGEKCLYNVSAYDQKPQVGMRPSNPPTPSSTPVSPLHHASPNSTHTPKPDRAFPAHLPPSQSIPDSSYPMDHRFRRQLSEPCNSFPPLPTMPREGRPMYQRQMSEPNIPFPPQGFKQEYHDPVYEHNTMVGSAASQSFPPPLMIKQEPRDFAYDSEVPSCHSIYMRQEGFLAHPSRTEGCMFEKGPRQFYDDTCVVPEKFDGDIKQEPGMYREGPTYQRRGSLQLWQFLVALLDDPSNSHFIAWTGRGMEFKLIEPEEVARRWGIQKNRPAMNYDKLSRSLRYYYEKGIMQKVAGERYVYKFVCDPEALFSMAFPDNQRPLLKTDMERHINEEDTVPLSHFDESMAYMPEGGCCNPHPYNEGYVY
Sequence of ELF1 (P32519 whole entry): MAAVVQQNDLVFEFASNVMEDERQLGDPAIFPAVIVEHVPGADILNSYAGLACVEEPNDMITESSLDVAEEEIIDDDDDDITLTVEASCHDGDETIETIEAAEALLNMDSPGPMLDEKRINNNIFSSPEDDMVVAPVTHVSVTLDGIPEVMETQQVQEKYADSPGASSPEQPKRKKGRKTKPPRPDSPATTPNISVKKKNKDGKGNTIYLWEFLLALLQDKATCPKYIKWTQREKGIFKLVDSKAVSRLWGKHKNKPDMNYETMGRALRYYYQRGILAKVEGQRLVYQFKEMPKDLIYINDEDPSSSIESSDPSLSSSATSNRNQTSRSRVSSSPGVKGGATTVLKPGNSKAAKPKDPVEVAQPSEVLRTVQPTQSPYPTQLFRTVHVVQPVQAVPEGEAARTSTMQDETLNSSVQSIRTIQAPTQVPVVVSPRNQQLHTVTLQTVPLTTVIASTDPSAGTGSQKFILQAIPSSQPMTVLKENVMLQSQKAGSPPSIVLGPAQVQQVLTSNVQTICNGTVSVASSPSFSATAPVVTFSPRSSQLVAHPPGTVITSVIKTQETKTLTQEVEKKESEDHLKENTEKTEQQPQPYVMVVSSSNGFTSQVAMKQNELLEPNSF
Sequence of SPIB (Q01892 whole entry): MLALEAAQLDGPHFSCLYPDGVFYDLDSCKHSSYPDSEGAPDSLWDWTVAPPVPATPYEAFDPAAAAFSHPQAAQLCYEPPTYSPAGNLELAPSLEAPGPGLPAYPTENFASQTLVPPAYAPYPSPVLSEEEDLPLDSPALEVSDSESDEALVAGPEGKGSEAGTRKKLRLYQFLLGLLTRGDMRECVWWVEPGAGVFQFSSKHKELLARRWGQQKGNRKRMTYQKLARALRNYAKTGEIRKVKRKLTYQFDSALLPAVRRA
Sequence of CRX (O43186 whole entry): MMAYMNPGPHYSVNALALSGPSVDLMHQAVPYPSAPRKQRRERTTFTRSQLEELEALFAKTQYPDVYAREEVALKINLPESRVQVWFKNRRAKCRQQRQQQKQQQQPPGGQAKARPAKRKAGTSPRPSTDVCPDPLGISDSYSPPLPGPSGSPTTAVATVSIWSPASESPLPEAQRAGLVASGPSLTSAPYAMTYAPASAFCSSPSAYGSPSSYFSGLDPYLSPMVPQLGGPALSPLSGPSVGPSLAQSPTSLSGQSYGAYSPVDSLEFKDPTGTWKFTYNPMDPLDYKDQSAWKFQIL

As to TCATCG, the binding signal in assay [1] was 1.12 fold enrichment (6-mer frequency, TF over GST control); in assay [2], 1.01 fold enrichment (6-mer frequency, TF over GST control); in assay [3] it was 1.05 fold enrichment (6-mer frequency, TF over GST control); in assay [4] it was 1.13 fold enrichment (6-mer frequency, TF over GST control); in assay [5] it was 1.02 fold enrichment (6-mer frequency, TF over GST control); in assay [6] it was 1 fold enrichment (6-mer frequency, TF over GST control). Besides, the binding signal in [7] was 1.12 fold enrichment (6-mer frequency, TF over GST control); in assay [8], 1.05 fold enrichment (6-mer frequency, TF over GST control); in [9], 1.05 fold enrichment (6-mer frequency, TF over GST control); in [10], 1.05 fold enrichment (6-mer frequency, TF over GST control); in assay [11], 1.03 fold enrichment (6-mer frequency, TF over GST control).

For the origin of these results see article PMC7862700, “An all-to-all approach to the identification of sequence-specific readers for epigenetic DNA modifications on cytosine”.
